The sample as a whole holds a higher share of hits than the screen did.
mcGAS RapidFire: blocks mouse cGAS cGAMP production; hit rate 0.18% among 130,000; Q8C6L5; recombinant mouse cGAS, cGAMP by RapidFire MS; inhibition, % at 12.5 µM;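 active = inhibition of cGAS enzyme activity at or above 60%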;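 also: enzyme stimulated by 45 bp dsDNA with ATP and GTP substrates; cGAMP share of summed cGAMP plus half ATP and half GTP signals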
Numbers without * were called inactive; ! = not active in a repeat.

SMILES	mcGAS RapidFire
O=C(O)c1ccccc1-c1c2cc(Br)c(=O)cc-2oc2[c]([Hg])c(O)c(Br)cc12	98.7*!
CC(C)NC(=O)c1cc(N2CCN3CCCC3C2)ccn1 (centres undefined)	-3.1
CC1(C(=O)O)CCCC2(C)c3c(cc([N+](=O)[O-])c(O)c3[N+](=O)[O-])CCC12 (centres undefined)	-0.4
CCc1cc(C(=O)N2CCN3CCN(C)C(=O)C3C2)on1 (centres undefined)	-3.7
CCN(CC)P(=S)(c1ccc(N=CN(C)C)c2ccccc12)N(CC)CC	-1.5
Cc1cccc2c(CCNC(C)Cn3cncn3)c[nH]c12 (centres undefined)	-7.8
NCC1(c2cccc(Br)c2)CCCC1	-5.4
O=c1c2ccccc2[se]n1-c1ccccc1	93.8*
NC(=O)CN=Cc1c(O)[nH]c(=O)[nH]c1=O	-13.5
O=c1c(O)c(-c2ccc(O)c(O)c2)oc2c(O)c(O)cc(O)c12	92.7*
CN(C)c1ccc(P(=S)(N2CCCCC2)N2CCCCC2)cc1	13.2
O=C(c1cc2ncccn2n1)N1C[C@@H](c2ccccc2)[C@@H]2[C@H]1C1CCN2CC1	-1.1
CCC(N)Cc1ccccc1C(F)(F)F (centres undefined)	-3.8
CCC(C)(C)C(=O)NC1CCSC1=O (centres undefined)	5.5
O=c1c2ccccc2nc(Cc2ccccc2)n1-c1cccc(O)c1	-4.4
CC(C)(C)C(=O)NC1CCSC1=O (centres undefined)	76.0*
CCC(O)CN(C)C1CCN(C)C(C)C1 (centres undefined)	0.7
C/C(=C\c1ccco1)CN(C)C(C)Cc1cc(C)ccn1 (centres undefined)	2.4
CN1CCN(c2ccc([N+](=O)[O-])cc2)CC1	-14.8
O=C(O)COc1ccccc1	7.0
CCNc1ccc(P(=S)(CC)CC)cc1	-11.9
O=C(NCc1cccc(F)c1)C(C1CCCC1)N1CCN(C(=O)COc2ccc(Cl)cc2)CC1 (centres undefined)	-2.0
Oc1c(Cl)c(Cl)c(Cl)c(Cl)c1Cl	98.3*
CN1CCN2CCN(c3cc(C(F)(F)F)ccn3)CC2C1=O (centres undefined)	-37.3
C[C@@H]1CC[C@@]2(NC1)O[C@H]1C[C@H]3C4CC=C5C[C@@H](O)CC[C@]5(C)C4CC[C@]3(C)C1[C@@H]2C (some centres undefined)	-7.8
SMILES	mcGAS RapidFire
Cc1nc2ccc(N)cc2c(=O)n1-c1ccccc1	-4.0
Cc1ccccc1Cn1cccc(C(=O)Nc2ccccc2C)c1=O	-2.4
O=[N+]([O-])c1ccc(O)c([N+](=O)[O-])c1	95.8*
CC(Sc1n[nH]c(C2CC2)n1)C(=O)Nc1ccc(C#N)c(Cl)c1 (centres undefined)	7.2
N#CC1C(=N)Oc2c(c(=O)oc3ccccc23)C1c1ccoc1 (centres undefined)	-6.6
CN1CCN2CCN(C(=O)c3ccc(N)nc3)CC2C1=O (centres undefined)	-0.9
COc1ccccc1C(=O)C1CCCN(CCC(=O)O)C1 (centres undefined)	3.9
CC(=O)OCC1=C(C(=O)O)N2C(=O)[C@@H](NC(=O)CCCC(N)C(=O)O)C2SC1 (some centres undefined)	73.3*!
Cc1nc(C2CCNCC2)cc(=O)[nH]1	-2.1
Cc1nn(Cc2c(Cl)cccc2Cl)c(C)c1C(=O)O	-5.7

Assay outcomes (PubChem)
